# Records with an inconclusive call do not appear. A call without a number means that no potency is given here. Calls of active or inactive are those of the source. Calls come from the whole dose curve; as a rule, active = well fitted activation curve with a large enough effect; inconclusive = small, poorly fitted or top-dose-only effect; inactive = flat fitted curve, though single readings scatter.
# Experiment: qHTS for Inhibitors of Cell Surface uPA Generation: FP59 Counterscreen for Cherry-picked Compounds
# Conditions: FP59 anthrax toxin cytotoxicity counterscreen, cells; series mostly up to 115 µM
row,Compound,Potency
1,C[C@H](CO)N1C[C@H](C)[C@@H](CN(C)C(=O)Nc2ccccc2)Oc2c(NS(=O)(=O)c3ccccc3)cccc2C1=O,inactive
2,Cc1ccc(S(=O)(=O)N(C)c2ccc(OC(=O)c3ccc(=O)[nH]c3)cc2)cc1,inactive
3,C/C=C(/C(=C/C)c1ccc(O)cc1)c1ccc(O)cc1,inactive
4,O=C(C1CCCCN1S(=O)(=O)c1ccc(F)cc1)N1CCN(c2ccccc2F)CC1 (stereo not given),inactive
5,CCC(C)NC(=O)c1ccc2nc(-c3ccc(OC)c(OC)c3)c(-c3ccc(OC)c(OC)c3)nc2c1 (stereo not given),inactive
6,O=C(CSC1=NS(=O)(=O)c2ccccc2N1)Nc1nccs1,inactive
7,CCc1ccccc1NC(=O)CN(C)C(=O)CSc1nnc(Nc2cccc(C)c2C)s1,inactive
8,COc1cc(OC)cc(C(=O)NC(C(=O)Nc2ccc3c(c2)CCC3)C(C)C)c1 (stereo not given),inactive
9,COc1cccc(-n2c(SCC(=O)Nc3cc(C)on3)nc3c([nH]c4ccccc43)c2=O)c1,inactive
10,Cc1cccc(C(=O)NC2CCN(CC(=O)N3CCOCC3)CC2)c1,inactive
11,C=C(C(=O)O)C1CCC2(C)CCCC(C)(O)C2C1 (stereo not given),inactive
12,CC1(C)CC(=O)C([N+](=O)[O-])=C(NCCCC(=O)O)C1,inactive
13,Cc1cccc(N2C(=O)N3[C@H](c4ccc(F)cc4)[C@@H]4C(=O)N(C5CCCCC5)C(=O)[C@@H]4[C@]3(Cc3ccc(Cl)cc3)C2=O)c1,inactive
14,O=C(N/N=C/c1cccnc1)c1ccccc1[N+](=O)[O-],inactive
15,COC(=O)/C(C#N)=C/c1c(N2CCN(c3ccccc3)CC2)nc2c(C)cccn2c1=O,inactive
16,COc1ccc(-c2sc3ccccc3c2C#CCO)cc1,inactive
17,COc1ccc(NC(=O)Nc2nnc(N3CCCCC3C)s2)cc1OC (stereo not given),inactive
18,NC(=O)C1CCN(C(=O)c2cccc3ccccc23)CC1,inactive
19,COc1ccc(C(=O)CC2(C(=O)O)CCCCC2)cc1,inactive
20,Cc1ccc(S(=O)(=O)N2CCOCC2)cc1NC(=O)CSc1nc(N)cc(N)n1,inactive
21,O=C(NCc1ccc(F)cc1)c1cc(S(=O)(=O)N2CCCCC2)ccc1N1CCOCC1,inactive
22,NC(=O)c1ccc(NC(=O)CN2CCN(S(=O)(=O)c3ccc4ccccc4c3)CC2)cc1,inactive
23,CC(C)(C)OC(=O)NCCCCCNC(=O)c1[nH]cnc1C(=O)Nc1ccc(Cl)cc1,inactive
24,CC(Sc1nnc2ccccn12)C(=O)NCc1ccc2c(c1)OCO2 (stereo not given),inactive
25,Cc1cc(N)n(Cc2ccc(Cl)cc2)n1,inactive

# From PubChem BioAssay AID720517 (National Center for Advancing Translational Sciences (NCATS), 2013)
